This is a sample that favours compounds with a hit; in the whole collection about 2.8% have one here.
ERa coact inh: blocks coactivator binding to human estrogen receptor alpha. P03372. TR-FRET ER-alpha LBD / SRC-1 peptide, estradiol-bound. inhibition, % at 25.6 µM. 86,000 compounds, 1.7% hits; in the data active means inhibition above about 50%;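 further: 0% = receptor plus peptide control and 100% = peptide only without receptor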
Smad3 FoxH1 inh: blocks human Smad3 binding to FoxH1 peptide; TR-FRET Smad3/Dy647-FoxH1 peptide binding, europium anti-His; 88,000 compounds, 0.29% hits; inhibition, % at 25 µM; P84022;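 active means compounds that reduce the energy-transfer binding signal between the protein and its labelled peptide by more than half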;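 further: 0% = Smad3 plus labelled peptide maximal FRET and 100% = peptide-only background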
MRP reversal: reverses drug resistance mediated by MRP; 85,000 compounds, 0.04% hits; H69AR cells + 2 uM doxorubicin, CellTiter-Glo, 72 h; differential viability (reversal), % at 10 µM;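 active means viability drop by adding the cancer drug above about 55%, with treated viability meeting a 40% cutoff, limit read from the data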;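 further: viability without doxorubicin minus viability with 2 µM doxorubicin for each compound; larger differential means the compound sensitizes cells more to doxorubicin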
MRP1 act: activators of MRP-1; AID 799; viability increase, % at 10 µM; H69AR cells + doxorubicin, viability rescue, CellTiter-Glo; 140,000 compounds, 0.61% hits;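 active means viability gain under doxorubicin at or above a set limit, the compound median plus 3 SD, cut at about 4.7% in these data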;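 further: MRP-1 overexpressing cells given doxorubicin 25 µM after compound pretreatment; 18-22 h compound pretreatment then 72 h with doxorubicin before readout; 0% = doxorubicin-only wells and 100% = vehicle-treated cells without doxorubicin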
ERb coact inh: ER-beta (human) coactivator binding inhibition; Q92731; TR-FRET ER-beta LBD / SRC1-Cy5 peptide binding; receptor agonist-loaded with 1 µM estradiol; inhibition, % at 25.6 µM; 86,000 compounds, 1.3% hits;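 active means compounds whose percent inhibition of the receptor-coactivator binding signal exceeds about 50% in the single-dose screen, limit read from the data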;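 further: 0% = receptor plus peptide wells without compound and 100% = peptide-only wells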
ERa coact pot: ER-alpha (human) coactivator binding potentiation | P03372 | TR-FRET ERalpha-LBD/SRC-Cy5 coactivator binding, 2 h; 100 = basal binding, no effect | coactivator binding (% of control), % at 25.6 µM | 86,000 compounds, 1.3% hits; in the data active means activity above about 200%;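 further: binding measured in presence of low estradiol as agonist stimulus; 0% = peptide alone without receptor and 100% = receptor with peptide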
* marks the source's active call; other numbers are inactive results; x = no result shown; [ ] = dose if it differs, or a comment.

SMILES	ERa coact inh	Smad3 FoxH1 inh	MRP reversal	MRP1 act	ERb coact inh	ERa coact pot
N[C@@H](Cc1c[nH]c2ccc([N+](=O)[O-])cc12)C(=O)O	x	2	x	x	x	x
Cc1ccc(CNC(=O)c2cc3c(=O)n4ccccc4nc3n(Cc3ccco3)c2=N)cc1	82*[fluorescence artefact?]	4	-21	x	55*[fluorescence artefact?]	53
C=CCSc1nc(N)c(C#N)c(-c2ccccc2)c1C#N	19	2	5	-2	30	238*[fluorescence artefact?]
Cn1ccnc1SCC(=O)Nc1ccc2nc(SCC(=O)NC3CC3)sc2c1	53*	2	-17	0	22	52
CN(C)c1nccc(Nc2ccccc2)c1C#N	99*[fluorescence artefact?]	-10	4	-2	-12	126
O=C(Cc1cccs1)Nc1nnc(COc2ccccc2)s1	56*	9	9	x	37	76
O=C(CSc1nc2ccccc2n1Cc1ccccc1)N/N=C/c1ccco1	x	x	x	-2	x	x
CCC(Sc1ccccn1)C(=O)Nc1nnc(C)s1 (stereo not given)	-8	11	-5	5	-21	102
O=C(Nc1ncc(Cc2ccccc2Cl)s1)c1ccc([N+](=O)[O-])cc1	x	x	x	1	x	x
O=C(O)c1ccccc1-c1ccccc1C(=O)Nc1ccc2c(c1)Cc1ccccc1-2	x	23	x	x	x	x
Cc1cc(NC(=O)CN2CCCCC2C)no1 (stereo not given)	-7	-5	-8	-1	-8	106
CN1CCN(c2nc3c(c(=O)n(C)c(=O)n3C)n2Cc2cccc3ccccc23)CC1	-6	-7	12	-1	2	90
O=c1c2ccccc2nc(SCc2cc(F)cc3c2OCOC3)n1Cc1ccco1	23	0	x	-1	17	227*[fluorescence artefact?]
COc1cccc(/C=C2\SC(=O)N(CCC(=O)NNC(=O)c3ccccc3Cl)C2=O)c1	x	x	x	0	x	x
CCC1(C)NC(=O)N(CC(=O)Nc2sc3c(c2C(N)=O)CCC3)C1=O (stereo not given)	76*	18	2	0	83*[fluorescence artefact?]	22
COc1ccc(NC(=O)Cn2nnc(-c3ccccc3NC(=O)c3ccco3)n2)cc1	28	-6	-5	-6	52*[fluorescence artefact?]	149
Cn1nc(CC(=O)NC2CCCCCCCCCCC2)c2ccccc2c1=O	91*[fluorescence artefact?]	-14	6	-3	55*[fluorescence artefact?]	50
Cc1ccc(Nc2nc(N)nc(CSc3nnnn3-c3ccccc3)n2)cc1	62*[fluorescence artefact?]	-2	10	0	48	219*[fluorescence artefact?]
Cc1ccc(-n2c(C)nc3oc4ccccc4c(=O)c3c2=O)cc1	91*[fluorescence artefact?]	4	-8	-2	94*[fluorescence artefact?]	36
O=C(O)C(O)c1ccco1 (stereo not given)	54*	21	9	-2	58*[fluorescence artefact?]	132
CC(C)N(N=Nc1ccc([N+](=O)[O-])cc1)C(C)C	x	x	x	4.7*	x	x
Cc1csc(C(=O)O)c1-n1cccc1	x	x	x	-1	x	x
CN(C)C[C@H]1CCC2=C(C1=O)C(c1ccc(Cl)c(Cl)c1)C1=C(CC[C@H](CN(C)C)C1=O)O2	x	6	x	x	x	x
COc1cc2c3c(c1)/C(=C1/SC(NC(C)=O)=NC1=O)C(=O)N3C(C)(C)C=C2C	77*[fluorescence artefact?]	11	-18	-2	54*	49
O=C(c1cc2nc(-c3ccco3)cc(C(F)(F)F)n2n1)N1CCCc2ccccc21	14	-2	7	-1	15	101
SMILES	ERa coact inh	Smad3 FoxH1 inh	MRP reversal	MRP1 act	ERb coact inh	ERa coact pot
CC(C)(C)c1cc(Br)ccc1OCC(=O)Nc1ncn[nH]1	7	-3	8	6.2*	0	83
CC(C)CNC1=C(C(=S)Nc2ccccc2)C(=O)CC(C)(C)C1	x	x	x	-5	x	x
C=CCN(C(=O)Nc1ccc(Cl)cc1)C1CC(=O)N(c2ccc(OC)cc2)C1=O (stereo not given)	-43	1	1	6.6*	-32	104
CCOc1ccccc1/C=C(\C#N)C(N)=O	x	11	x	x	x	x
COCCNC(=O)C(=O)Nc1ccc(Br)cc1	-13	-3	1	3	-7	99
CC1CCc2c(sc3nc(CSc4ncn[nH]4)[nH]c(=O)c23)C1 (stereo not given)	x	x	x	18*	x	x
Cn1cnnc1SCC(=O)c1ccco1	21	-2	-2	-3	12	92

Screens: PubChem BioAssay, several laboratories
